From the supplement of paper PMC6411743
± gives the standard deviation of the averaged measurements. Targets with the largest changes are over-represented here; the source holds about 6,500 in all.

Compound: Nc1ncnc2c1ncn2[C@@H]1O[C@H](COP(=O)(O)OP(=O)(O)OP(=O)(O)O)[C@@H](O)[C@H]1O [adenosine triphosphate]
Experiment: NP40-soluble protein abundance relative to vehicle (solubility fold change) (ratio); higher = more soluble protein in presence of ATP
In short: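 In three independent experiments, Jurkat crude lysate made by Dounce homogenisation was treated for 10 min at room temperature and then 3 min at 37 °C with eight concentrations ranging from 0.1 to 10 mM. It was then solubilised with 0.8% NP40 plus benzonase for 60 min at 4 °C and ultracentrifuged. The supernatant was TMT-labelled for LC-MS/MS, and each value is the fold change against the detergent-processed vehicle for the same replicate, using vsn-normalised intensities.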

Chain of UniProt Q96AQ6 (Q96AQ6 whole entry): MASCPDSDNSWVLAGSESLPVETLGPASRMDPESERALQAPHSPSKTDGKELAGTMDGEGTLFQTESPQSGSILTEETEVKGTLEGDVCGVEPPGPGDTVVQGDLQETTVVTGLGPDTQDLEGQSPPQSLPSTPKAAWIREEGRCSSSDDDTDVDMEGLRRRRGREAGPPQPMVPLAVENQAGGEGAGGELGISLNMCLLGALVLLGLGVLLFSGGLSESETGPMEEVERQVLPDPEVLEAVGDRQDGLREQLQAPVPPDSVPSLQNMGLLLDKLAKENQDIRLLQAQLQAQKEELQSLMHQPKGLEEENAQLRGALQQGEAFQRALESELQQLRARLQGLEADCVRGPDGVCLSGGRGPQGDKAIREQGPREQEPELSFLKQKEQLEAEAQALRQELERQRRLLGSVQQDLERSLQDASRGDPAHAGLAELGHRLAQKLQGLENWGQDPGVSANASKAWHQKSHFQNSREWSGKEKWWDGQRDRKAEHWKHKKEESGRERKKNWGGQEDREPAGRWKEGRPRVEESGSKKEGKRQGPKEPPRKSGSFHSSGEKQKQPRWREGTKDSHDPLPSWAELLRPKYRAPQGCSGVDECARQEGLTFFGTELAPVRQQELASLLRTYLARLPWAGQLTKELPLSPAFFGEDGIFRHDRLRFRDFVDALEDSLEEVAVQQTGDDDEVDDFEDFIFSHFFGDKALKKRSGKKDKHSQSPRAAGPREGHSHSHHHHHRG
Chain of UniProt Q9NWB6 (Q9NWB6 whole entry): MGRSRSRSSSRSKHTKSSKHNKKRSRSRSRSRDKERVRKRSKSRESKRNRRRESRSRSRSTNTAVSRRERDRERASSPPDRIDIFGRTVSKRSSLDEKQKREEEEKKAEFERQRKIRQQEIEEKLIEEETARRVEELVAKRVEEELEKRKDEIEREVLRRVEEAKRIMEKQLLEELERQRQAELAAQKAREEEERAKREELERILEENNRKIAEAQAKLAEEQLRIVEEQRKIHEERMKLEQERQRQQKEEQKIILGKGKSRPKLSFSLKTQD
Chain of UniProt Q9UBK8 (Q9UBK8 whole entry): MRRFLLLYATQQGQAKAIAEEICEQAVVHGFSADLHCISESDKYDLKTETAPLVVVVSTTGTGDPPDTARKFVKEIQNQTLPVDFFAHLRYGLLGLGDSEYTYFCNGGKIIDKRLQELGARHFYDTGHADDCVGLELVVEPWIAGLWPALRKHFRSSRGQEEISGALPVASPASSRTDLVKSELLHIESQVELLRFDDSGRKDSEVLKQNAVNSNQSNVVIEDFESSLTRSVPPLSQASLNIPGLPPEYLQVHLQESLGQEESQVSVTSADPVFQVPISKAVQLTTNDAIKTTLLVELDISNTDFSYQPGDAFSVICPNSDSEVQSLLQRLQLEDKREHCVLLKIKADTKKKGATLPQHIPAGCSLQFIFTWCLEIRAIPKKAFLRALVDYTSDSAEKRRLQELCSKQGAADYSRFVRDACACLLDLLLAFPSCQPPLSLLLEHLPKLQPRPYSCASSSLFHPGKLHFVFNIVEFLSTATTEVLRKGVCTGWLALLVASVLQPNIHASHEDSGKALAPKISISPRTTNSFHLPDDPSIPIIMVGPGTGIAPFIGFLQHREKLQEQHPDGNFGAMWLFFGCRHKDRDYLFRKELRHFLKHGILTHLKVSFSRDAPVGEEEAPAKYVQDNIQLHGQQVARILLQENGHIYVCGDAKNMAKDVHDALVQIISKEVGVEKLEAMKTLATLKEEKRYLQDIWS
Chain of UniProt Q9BXI6 (Q9BXI6 whole entry): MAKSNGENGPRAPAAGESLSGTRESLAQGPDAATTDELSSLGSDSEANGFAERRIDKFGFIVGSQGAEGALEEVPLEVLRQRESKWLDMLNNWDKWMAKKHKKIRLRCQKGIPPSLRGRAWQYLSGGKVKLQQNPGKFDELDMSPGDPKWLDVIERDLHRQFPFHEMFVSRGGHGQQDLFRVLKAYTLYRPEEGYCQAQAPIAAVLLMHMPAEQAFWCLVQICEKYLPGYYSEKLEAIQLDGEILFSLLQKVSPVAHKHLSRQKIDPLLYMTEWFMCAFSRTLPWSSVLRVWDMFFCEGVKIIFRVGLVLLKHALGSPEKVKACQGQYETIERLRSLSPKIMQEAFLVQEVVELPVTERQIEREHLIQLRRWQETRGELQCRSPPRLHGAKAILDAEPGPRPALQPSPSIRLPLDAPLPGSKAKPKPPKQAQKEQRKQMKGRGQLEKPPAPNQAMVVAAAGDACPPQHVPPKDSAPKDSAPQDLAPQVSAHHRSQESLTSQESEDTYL
Chain of UniProt Q96KB5 (Q96KB5 whole entry): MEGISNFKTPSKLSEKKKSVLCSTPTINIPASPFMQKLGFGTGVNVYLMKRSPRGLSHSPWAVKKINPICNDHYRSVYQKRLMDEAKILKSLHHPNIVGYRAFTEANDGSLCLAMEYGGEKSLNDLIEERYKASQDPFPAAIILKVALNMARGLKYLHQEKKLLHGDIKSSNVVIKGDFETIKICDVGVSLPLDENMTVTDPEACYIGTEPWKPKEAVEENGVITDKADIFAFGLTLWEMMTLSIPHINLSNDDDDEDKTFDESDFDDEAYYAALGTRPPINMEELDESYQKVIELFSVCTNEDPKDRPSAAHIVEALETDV
Chain of UniProt Q9NVT9 (Q9NVT9 whole entry): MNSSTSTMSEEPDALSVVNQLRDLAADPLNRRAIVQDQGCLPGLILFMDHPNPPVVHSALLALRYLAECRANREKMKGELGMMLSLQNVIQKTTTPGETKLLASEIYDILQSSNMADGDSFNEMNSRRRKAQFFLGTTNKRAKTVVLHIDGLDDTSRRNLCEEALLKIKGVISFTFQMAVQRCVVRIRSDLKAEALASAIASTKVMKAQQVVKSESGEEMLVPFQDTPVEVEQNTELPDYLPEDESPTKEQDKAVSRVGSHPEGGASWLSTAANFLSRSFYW
Chain of UniProt Q9HC36 (Q9HC36 whole entry): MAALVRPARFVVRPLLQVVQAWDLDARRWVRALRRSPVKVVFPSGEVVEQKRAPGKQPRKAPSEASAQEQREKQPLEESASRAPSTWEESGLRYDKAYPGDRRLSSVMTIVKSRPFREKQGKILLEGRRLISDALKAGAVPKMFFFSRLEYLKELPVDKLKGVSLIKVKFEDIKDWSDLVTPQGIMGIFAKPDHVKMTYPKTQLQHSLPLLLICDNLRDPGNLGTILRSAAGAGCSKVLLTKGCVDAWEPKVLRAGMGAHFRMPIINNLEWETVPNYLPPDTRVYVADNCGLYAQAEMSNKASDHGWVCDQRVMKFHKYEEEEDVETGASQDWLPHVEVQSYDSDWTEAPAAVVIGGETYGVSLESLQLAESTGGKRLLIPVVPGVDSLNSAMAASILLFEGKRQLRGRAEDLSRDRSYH
Chain of UniProt Q9BZ23 (Q9BZ23 whole entry): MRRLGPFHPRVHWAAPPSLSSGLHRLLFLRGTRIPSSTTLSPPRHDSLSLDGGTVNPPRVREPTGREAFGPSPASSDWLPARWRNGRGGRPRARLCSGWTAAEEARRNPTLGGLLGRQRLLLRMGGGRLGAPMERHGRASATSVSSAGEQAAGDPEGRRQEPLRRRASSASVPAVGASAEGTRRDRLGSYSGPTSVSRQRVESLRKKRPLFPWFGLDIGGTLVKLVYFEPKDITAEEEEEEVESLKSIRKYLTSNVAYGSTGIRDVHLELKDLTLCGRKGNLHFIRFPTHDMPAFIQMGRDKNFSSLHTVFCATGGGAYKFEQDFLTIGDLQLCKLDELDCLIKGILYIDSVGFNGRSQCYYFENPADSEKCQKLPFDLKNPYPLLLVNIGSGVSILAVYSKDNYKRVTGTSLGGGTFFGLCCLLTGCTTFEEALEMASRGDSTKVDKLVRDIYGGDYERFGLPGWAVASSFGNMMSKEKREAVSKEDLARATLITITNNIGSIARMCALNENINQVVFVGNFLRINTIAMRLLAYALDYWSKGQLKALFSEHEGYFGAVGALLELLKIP
Chain of UniProt Q9NUQ7 (Q9NUQ7 whole entry, one chain of several): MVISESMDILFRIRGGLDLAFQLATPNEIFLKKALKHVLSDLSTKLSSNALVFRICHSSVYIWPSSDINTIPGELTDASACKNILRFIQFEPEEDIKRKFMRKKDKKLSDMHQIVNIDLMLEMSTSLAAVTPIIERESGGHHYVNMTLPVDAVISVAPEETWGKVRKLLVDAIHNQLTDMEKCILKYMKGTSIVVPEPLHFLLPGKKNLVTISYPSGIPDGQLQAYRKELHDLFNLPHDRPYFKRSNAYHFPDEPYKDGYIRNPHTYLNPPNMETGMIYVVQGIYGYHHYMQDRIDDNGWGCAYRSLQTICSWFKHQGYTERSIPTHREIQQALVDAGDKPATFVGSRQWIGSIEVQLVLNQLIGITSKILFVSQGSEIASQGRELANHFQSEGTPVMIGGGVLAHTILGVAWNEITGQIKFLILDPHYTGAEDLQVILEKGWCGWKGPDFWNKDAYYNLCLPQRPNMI
Chain of UniProt Q9BVM2 (Q9BVM2 whole entry): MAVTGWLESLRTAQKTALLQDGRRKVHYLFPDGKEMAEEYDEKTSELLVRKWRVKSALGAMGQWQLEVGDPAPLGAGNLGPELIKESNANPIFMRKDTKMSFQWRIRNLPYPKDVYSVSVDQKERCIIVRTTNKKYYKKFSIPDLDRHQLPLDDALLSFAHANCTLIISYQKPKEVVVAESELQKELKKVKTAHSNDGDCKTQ
Chain of UniProt Q96IX5 (Q96IX5 whole entry): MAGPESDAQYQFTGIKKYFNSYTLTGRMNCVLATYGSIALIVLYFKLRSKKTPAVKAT

Target	NP40-soluble protein abundance (concentration: 1mM)	NP40-soluble protein abundance (concentration: 2mM)	NP40-soluble protein abundance (concentration: 4mM)	NP40-soluble protein abundance (concentration: 6mM)	NP40-soluble protein abundance (concentration: 8mM)	NP40-soluble protein abundance (concentration: 10mM)
RPRD1B (UniProt Q9NQG5)	0.969 ± 0.12	0.943 ± 0.039	0.971 ± 0.049	0.993 ± 0.089	1.02 ± 0.034	0.854 ± 0.15
DDX18 (UniProt Q9NVP1)	1.21 ± 0.029	1.3 ± 0.024	1.503 ± 0.0076	1.74 ± 0.035	2.07 ± 0.024	2.36 ± 0.16
UniProt Q9NYP7|Q9NYP7-2	1.07 ± 0.19	1.05 ± 0.12	1.05 ± 0.14	0.94 ± 0.15	1.09 ± 0.17	1.01 ± 0.056
UniProt Q9BXK5|Q9BXK5-4	0.958 ± 0.041	0.97 ± 0.011	0.957 ± 0.028	0.988 ± 0.021	0.926 ± 0.031	0.916 ± 0.052
UniProt Q9BTT6	0.931 ± 0.073	0.916 ± 0.081	0.945 ± 0.049	0.967 ± 0.092	0.961 ± 0.092	0.922 ± 0.045
GTF2H4 (UniProt Q92759)	1.08 ± 0.072	1.04 ± 0.035	1.09 ± 0.059	0.975 ± 0.13	1.16 ± 0.069	1.12 ± 0.036
UniProt Q96QF0|Q96QF0-2	0.996 ± 0.032	0.946 ± 0.021	1.03 ± 0.034	1.001 ± 0.0051	0.994 ± 0.062	0.979 ± 0.078
UniProt Q9BXI6|Q9BXI6-2	0.935 ± 0.035	0.917 ± 0.032	0.927 ± 0.031	0.941 ± 0.038	0.895 ± 0.025	0.925 ± 0.045
UniProt Q9UBK8|Q9UBK8-2	0.946 ± 0.042	1.01 ± 0.066	0.941 ± 0.058	0.97 ± 0.068	0.973 ± 0.028	0.978 ± 0.08
ATP13A1 (UniProt Q9HD20)	1.01 ± 0.1	1 ± 0.06	1.01 ± 0.064	0.951 ± 0.086	1 ± 0.041	0.978 ± 0.03
UniProt Q96B36|Q96B36-3	0.861 ± 0.098	0.826 ± 0.085	0.765 ± 0.029	0.826 ± 0.091	0.747 ± 0.071	0.693 ± 0.12
UniProt Q9P035|H3BS72	1.1 ± 0.16	1.1 ± 0.11	1.1 ± 0.11	1.01 ± 0.091	1.1 ± 0.033	1.15 ± 0.083
UniProt Q9NQW7-3	1.01 ± 0.044	0.994 ± 0.029	0.968 ± 0.044	0.976 ± 0.052	0.991 ± 0.043	0.966 ± 0.036
UniProt Q9H6W3	1.2 ± 0.019	1.25 ± 0.029	1.31 ± 0.063	1.46 ± 0.1	1.54 ± 0.11	1.73 ± 0.093
UniProt Q9BWW4|Q9BWW4-2|Q9BWW4-3	1.05 ± 0.11	0.958 ± 0.12	0.933 ± 0.12	0.999 ± 0.12	0.956 ± 0.056	0.906 ± 0.1
PNPLA2 (UniProt Q96AD5)	1.04 ± 0.047	1 ± 0.069	1.02 ± 0.064	0.927 ± 0.12	0.994 ± 0.062	1.06 ± 0.1
UniProt Q96II8|Q96II8-2|Q96II8-4	1.17 ± 0.11	1.21 ± 0.057	1.2 ± 0.035	1.22 ± 0.078	1.17 ± 0.068	1.21 ± 0.034
UniProt Q96P11-2	1.05 ± 0.039	1.05 ± 0.03	1.11 ± 0.058	1.09 ± 0.068	1.13 ± 0.083	1.18 ± 0.072
NMNAT1 (UniProt Q9HAN9)	1.33 ± 0.36	3.44 ± 2.5	3.91 ± 2.9	4.35 ± 3.5	3.99 ± 2.9	3.99 ± 3
DHX33 (UniProt Q9H6R0)	1.04 ± 0.059	1.1 ± 0.012	1.349 ± 0.0092	1.29 ± 0.089	1.44 ± 0.18	1.51 ± 0.2

Target	NP40-soluble protein abundance (concentration: 1mM)	NP40-soluble protein abundance (concentration: 2mM)	NP40-soluble protein abundance (concentration: 4mM)	NP40-soluble protein abundance (concentration: 6mM)	NP40-soluble protein abundance (concentration: 8mM)	NP40-soluble protein abundance (concentration: 10mM)
TDP1 (UniProt Q9NUW8)	1.02 ± 0.032	1.02 ± 0.046	0.983 ± 0.063	1 ± 0.069	0.985 ± 0.049	1.01 ± 0.062
PNKP (UniProt Q96T60)	1.04 ± 0.02	1.0346 ± 0.00031	1.03 ± 0.022	1.05 ± 0.023	1.11 ± 0.036	1.157 ± 0.011
ELMO1 (UniProt Q92556)	1.05 ± 0.05	1.04 ± 0.043	1.02 ± 0.036	1 ± 0.067	1.04 ± 0.038	1.05 ± 0.05
DPCD (UniProt Q9BVM2)	0.965 ± 0.024	1.02 ± 0.045	0.969 ± 0.01	0.933 ± 0.048	0.929 ± 0.069	1.01 ± 0.087
UniProt Q9NY12|Q9NY12-2	1.11 ± 0.061	1.18 ± 0.084	1.29 ± 0.067	1.41 ± 0.16	1.72 ± 0.15	1.93 ± 0.32
TBRG4 (UniProt Q969Z0)	0.981 ± 0.047	0.957 ± 0.015	0.928 ± 0.026	0.962 ± 0.069	0.955 ± 0.022	0.948 ± 0.015
UniProt Q92804|Q92804-2	1.05 ± 0.14	1.07 ± 0.15	1.24 ± 0.2	1.5 ± 0.29	1.59 ± 0.21	2.05 ± 0.3
FAM117A (UniProt Q9C073)	1.04 ± 0.03	0.992 ± 0.02	0.999 ± 0.039	1.01 ± 0.025	0.972 ± 0.053	0.972 ± 0.024
TGS1 (UniProt Q96RS0)	0.969 ± 0.087	0.995 ± 0.067	1.03 ± 0.035	1.05 ± 0.054	1.03 ± 0.069	1.1 ± 0.026
DDX21 (UniProt Q9NR30)	1.29 ± 0.046	1.42 ± 0.042	1.65 ± 0.098	2.04 ± 0.17	2.53 ± 0.21	3.17 ± 0.13
ARGLU1 (UniProt Q9NWB6)	1.72 ± 0.14	1.86 ± 0.18	2.03 ± 0.26	2.27 ± 0.22	2.33 ± 0.28	2.44 ± 0.27
UniProt Q8WX93|Q8WX93-3|Q8WX93-4|Q8WX93-5|Q8WX93-8	0.978 ± 0.024	0.966 ± 0.046	1.01 ± 0.026	0.97 ± 0.042	0.971 ± 0.044	0.986 ± 0.036
UniProt Q9H974|Q9H974-4	1.03 ± 0.044	1 ± 0.035	1 ± 0.029	0.996 ± 0.044	1.02 ± 0.016	0.991 ± 0.025
UniProt Q96AQ6|Q96AQ6-2	0.939 ± 0.053	0.927 ± 0.024	0.924 ± 0.028	0.953 ± 0.017	0.895 ± 0.01	0.9264 ± 0.0053
ATG4C (UniProt Q96DT6)	1.036 ± 0.003	1.05 ± 0.081	1.04 ± 0.041	0.992 ± 0.12	1.05 ± 0.087	1 ± 0.092
UniProt Q9BZ23|Q9BZ23-3|Q9BZ23-4	0.958 ± 0.079	0.995 ± 0.08	0.937 ± 0.054	0.914 ± 0.05	0.882 ± 0.11	0.91 ± 0.05
IARS2 (UniProt Q9NSE4)	1.04 ± 0.08	1.02 ± 0.075	0.991 ± 0.069	0.977 ± 0.1	1.02 ± 0.056	0.98 ± 0.069
UniProt Q9NW64	1.05 ± 0.068	1.04 ± 0.041	1.07 ± 0.034	1.09 ± 0.05	1.1 ± 0.049	1.11 ± 0.019
UniProt Q9NUQ7|D6RA67	1.09 ± 0.15	1.07 ± 0.13	1.05 ± 0.093	0.95 ± 0.18	1.08 ± 0.072	1.02 ± 0.091
WDR41 (UniProt Q9HAD4)	1.03 ± 0.026	0.994 ± 0.08	1.08 ± 0.062	1 ± 0.033	1 ± 0.065	1.01 ± 0.043

Target	NP40-soluble protein abundance (concentration: 1mM)	NP40-soluble protein abundance (concentration: 2mM)	NP40-soluble protein abundance (concentration: 4mM)	NP40-soluble protein abundance (concentration: 6mM)	NP40-soluble protein abundance (concentration: 8mM)	NP40-soluble protein abundance (concentration: 10mM)
DDX23 (UniProt Q9BUQ8)	1.14 ± 0.052	1.23 ± 0.1	1.38 ± 0.13	1.52 ± 0.21	1.69 ± 0.17	1.81 ± 0.2
ARMC1 (UniProt Q9NVT9)	0.913 ± 0.046	0.946 ± 0.018	0.876 ± 0.024	0.866 ± 0.063	0.881 ± 0.035	0.908 ± 0.029
VPS37B (UniProt Q9H9H4)	0.992 ± 0.11	0.958 ± 0.12	0.967 ± 0.057	0.983 ± 0.12	0.946 ± 0.073	0.887 ± 0.13
MRPL17 (UniProt Q9NRX2)	1.08 ± 0.13	0.934 ± 0.14	0.939 ± 0.14	0.916 ± 0.33	0.93 ± 0.21	0.822 ± 0.18
PIEZO1 (UniProt Q92508)	1.1 ± 0.12	1.09 ± 0.13	1.14 ± 0.24	1.14 ± 0.12	1.09 ± 0.12	1.09 ± 0.012
UniProt Q96T23|Q96T23-2	1.48 ± 0.043	1.62 ± 0.071	1.81 ± 0.041	2 ± 0.1	1.96 ± 0.039	2.13 ± 0.11
PXDN (UniProt Q92626)	1.06 ± 0.1	1.03 ± 0.067	1.09 ± 0.06	1.05 ± 0.049	1.04 ± 0.074	1.06 ± 0.1
UniProt Q96IX5	0.875 ± 0.049	0.935 ± 0.11	0.936 ± 0.16	0.976 ± 0.15	0.909 ± 0.16	0.99 ± 0.14
UniProt Q9NVI7-2	1.54 ± 0.05	1.64 ± 0.086	1.8 ± 0.086	1.89 ± 0.29	2.2 ± 0.2	2.35 ± 0.26
CDK5RAP3 (UniProt Q96JB5)	0.997 ± 0.041	1.05 ± 0.066	1.08 ± 0.065	1.11 ± 0.068	1.12 ± 0.045	1.14 ± 0.099
SENP8 (UniProt Q96LD8)	0.97 ± 0.057	0.942 ± 0.032	0.943 ± 0.014	0.922 ± 0.035	0.911 ± 0.024	0.932 ± 0.023
UniProt Q96KB5|Q96KB5-2	1 ± 0.038	0.98 ± 0.051	0.964 ± 0.031	0.949 ± 0.083	0.958 ± 0.042	0.965 ± 0.039
UniProt Q9BRQ0|Q5T171	0.931 ± 0.11	0.887 ± 0.18	0.898 ± 0.15	0.944 ± 0.19	0.865 ± 0.15	0.909 ± 0.29
PAFAH2 (UniProt Q99487)	1 ± 0.098	1.01 ± 0.074	0.978 ± 0.053	1 ± 0.27	0.992 ± 0.05	1.02 ± 0.064
UniProt Q9HC36	1.11 ± 0.06	1.29 ± 0.068	1.57 ± 0.13	1.8 ± 0.21	2.03 ± 0.2	2.37 ± 0.32
ZNF512B (UniProt Q96KM6)	1.01 ± 0.04	1.05 ± 0.02	1.07 ± 0.024	1.12 ± 0.044	1.08 ± 0.03	1.08 ± 0.043
UniProt Q96EZ8|Q96EZ8-2|Q96EZ8-3	1.08 ± 0.04	1.06 ± 0.053	1.08 ± 0.013	1.09 ± 0.093	1.14 ± 0.038	1.18 ± 0.044
UniProt Q96HN2-2|Q96HN2	0.919 ± 0.042	0.934 ± 0.051	0.898 ± 0.025	0.939 ± 0.052	0.911 ± 0.017	0.934 ± 0.01
UniProt Q9BSW2-2	0.967 ± 0.041	1.01 ± 0.034	1.02 ± 0.02	1.01 ± 0.018	0.972 ± 0.0098	0.988 ± 0.04
UniProt Q969U7|Q969U7-2	1.02 ± 0.072	1.01 ± 0.012	0.965 ± 0.055	0.983 ± 0.029	0.978 ± 0.072	0.986 ± 0.081
